Molecules are shown by their SMILES. Inconclusive results are not listed. The source made the active and inactive calls. How the source made its calls, unless noted: active means hit-call score of the fitted dose curve at least 0.9, where 1 is the maximum; inactive means score below 0.9.

Read-out in experiment [1]: Phosphatase and tensin (PTEN), PTEN (gene 5728)
Kind of experiment: LTEA_HepaRG_PTEN: Life Technologies and Expression Analysis (LTEA) Assay for Phosphatase and tensin (PTEN) using HepaRG (AID 2283523). The conditions noted are these: mRNA level, 48 h; actives raise or lower the signal. An outline of the steps: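 Read-out: TaqMan qRT-PCR of PTEN transcript, normalized to three housekeeping genes, fitted in both directions against 0.5% DMSO. Differentiated human HepaRG cultures received chemicals for 48 h, eight-point half-log series topping at 100 uM.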

Read-out in experiment [2]: solute carrier (SLC22A1), SLC22A1 (gene 6580)
Kind of experiment: LTEA_HepaRG_SLC22A1: Life Technologies and Expression Analysis (LTEA) Assay for solute carrier (SLC22A1) using HepaRG (AID 2283524). The conditions noted are these: mRNA level, 48 h; actives raise or lower the signal. An outline of the steps: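 Transcript level of SLC22A1 quantified by qRT-PCR (normalized to three housekeeping genes) after 48 h chemical exposure of HepaRG cells, eight concentrations up to 100 µM, half-log steps, 0.5% DMSO vehicle. Gain or loss relative to DMSO fitted bidirectionally.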

Read-out in experiment [3]: NAD(P)H dehydrogenase [quinone] 1 (NQO1), NQO1 (gene 1728)
Kind of experiment: LTEA_HepaRG_NQO1: Life Technologies and Expression Analysis (LTEA) Assay for NAD(P)H dehydrogenase [quinone] 1 (NQO1) using HepaRG (AID 2283526). The conditions noted are these: mRNA level, 48 h; actives raise or lower the signal. An outline of the steps: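 qRT-PCR read-out (Fluidigm TaqMan), normalized to three housekeeping genes, after 48 h chemical exposure of HepaRG cells. Concentrations: eight points, top 100 uM, half-log steps, 0.5% DMSO vehicle. Gain or loss of signal fitted relative to DMSO.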

Read-out in experiment [4]: Nuclear factor erythroid 2-related factor 2 (Homo sapiens) (UniProt Q16236)
Kind of experiment: LTEA_HepaRG_NFE2L2: Life Technologies and Expression Analysis (LTEA) Assay for Nuclear factor erythroid 2-related factor 2 (NFE2L2) Transcription Factor using HepaRG (AID 2283527). As to conditions: mRNA level, 48 h; actives raise or lower the signal. An outline of the steps:
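NFE2L2 transcript level was read by qRT-PCR (housekeeping ACTB/GAPDH/POLR2A normalisation) after 48 h chemical treatment of HepaRG in serum-free induction medium. Duplicate 8-point half-log curves, top 100 uM, 0.5% DMSO vehicle; up- or down-regulation fitted against vehicle.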

Read-out in experiment [5]: succinate dehydrogenase complex iron sulfur subunit B (SDHB), SDHB (gene 6390)
Description: LTEA_HepaRG_SDHB: Life Technologies and Expression Analysis (LTEA) Assay for succinate dehydrogenase complex iron sulfur subunit B (SDHB) using HepaRG (AID 2283528). As to conditions: mRNA level, 48 h; actives raise or lower the signal. An outline of the steps: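 Readout is SDHB transcript level by qRT-PCR, normalised to three housekeeping genes and fitted bidirectionally against 0.5% DMSO vehicle. Human HepaRG cells were treated for 48 h at up to 100 uM.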

Read-out in experiment [6]: Signal transducer and activator of transcription 3 (Homo sapiens) (UniProt P40763)
Description: LTEA_HepaRG_STAT3: Life Technologies and Expression Analysis (LTEA) Assay for Signal transducer and activator of transcription (STAT3) using HepaRG (AID 2283529). As to conditions: mRNA level, 48 h; actives raise or lower the signal. An outline of the steps: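 STAT3 transcript quantified by qRT-PCR against three housekeeping genes (ACTB, GAPDH, POLR2A), fitted both directions relative to DMSO. HepaRG cultures exposed 48 h to eight half-log concentrations, top 100 uM, 0.5% DMSO, serum-free induction medium.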

Read-out in experiment [7]: solute carrier (SLCO1B1), SLCO1B1 (gene 10599)
Description: LTEA_HepaRG_SLCO1B1: Life Technologies and Expression Analysis (LTEA) Assay for solute carrier (SLCO1B1) using HepaRG (AID 2283530). As to conditions: mRNA level, 48 h; actives raise or lower the signal. An outline of the steps:
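Human HepaRG cultures treated for 48 h with an eight-concentration half-log series topping at 100 uM; SLCO1B1 measured by qRT-PCR and fitted bidirectionally relative to DMSO.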

Read-out in experiment [8]: sulfotransferase 2A1 (SULT2A1), SULT2A1 (gene 6822)
Kind of experiment: LTEA_HepaRG_SULT2A1: Life Technologies and Expression Analysis (LTEA) Assay for sulfotransferase 2A1 (SULT2A1) using HepaRG (AID 2283531). The conditions noted are these: mRNA level, 48 h; actives raise or lower the signal. An outline of the steps:
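Gene-expression endpoint in a human liver cell line: SULT2A1 mRNA change after 48 h chemical treatment, curves fitted in both directions relative to 0.5% DMSO vehicle. Concentrations spanned eight half-log steps from 100 uM.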

Read-out in experiment [9]: Transforming Growth Factor (TGFA), TGFA (gene 7039)
Kind of experiment: LTEA_HepaRG_TGFA: Life Technologies and Expression Analysis (LTEA) Assay for Transforming Growth Factor (TGFA) using HepaRG (AID 2283532). The conditions noted are these: mRNA level, 48 h; actives raise or lower the signal. An outline of the steps: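 TGFA transcript quantified by qRT-PCR (Fluidigm arrays) against three housekeeping genes, after 48 hours chemical treatment of HepaRG cells. Top concentration 100 uM with half-log dilutions, 8 points, duplicates, 0.5% DMSO.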

Read-out in experiment [10]: Transforming Growth Factor (TGFB1), TGFB1 (gene 7040)
Kind of experiment: LTEA_HepaRG_TGFB1: Life Technologies and Expression Analysis (LTEA) Assay for Transforming Growth Factor (TGFB1) Transporter using HepaRG (AID 2283533). The conditions noted are these: mRNA level, 48 h; actives raise or lower the signal. An outline of the steps:
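Eight-point concentration-response (max 100 uM, half-log) in HepaRG under serum-free induction conditions, 48 h. TGFB1 mRNA by qRT-PCR, housekeeping-normalized.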

Read-out in another experiment: TIMP1, TIMP1 (gene 7076)
Description: LTEA_HepaRG_TIMP1: Life Technologies and Expression Analysis (LTEA) Assay for TIMP1 using HepaRG (AID 2283534). The conditions noted are these: mRNA level, 48 h; actives raise or lower the signal. An outline of the steps: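 TIMP1 induction or repression in HepaRG cells after 48 h chemical exposure (eight concentrations, highest 100 uM), assessed by normalized qRT-PCR with bidirectional fitting to DMSO controls.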

Read-out in experiment [11]: Tumor necrosis factor receptor 1 (TNFRSF1A), TNFRSF1A (gene 7132)
Kind of experiment: LTEA_HepaRG_TNFRSF1A: Life Technologies and Expression Analysis (LTEA) Assay for Tumor necrosis factor receptor 1 (TNFRSF1A) using HepaRG (AID 2283535). As to conditions: mRNA level, 48 h; actives raise or lower the signal. An outline of the steps: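 Assay uses 48 h chemical treatment of differentiated HepaRG monolayers, tested in duplicate at eight concentrations from 100 uM downward in 0.5% DMSO. mRNA is normalized to ACTB, GAPDH and POLR2A, with induction or suppression fitted relative to vehicle.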

Read-out in experiment [12]: Thyroid Hormone Responsive (THRSP), THRSP (gene 7069)
Kind of experiment: LTEA_HepaRG_THRSP: Life Technologies and Expression Analysis (LTEA) Assay for Thyroid Hormone Responsive (THRSP) using HepaRG (AID 2283536). The conditions noted are these: mRNA level, 48 h; actives raise or lower the signal. An outline of the steps:
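THRSP transcript quantified by Fluidigm qRT-PCR against three housekeeping genes after 48 h chemical exposure of HepaRG cells in serum-free induction medium; eight-point half-log series, top 100 uM, 0.5% DMSO vehicle, duplicate wells.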

Read-out in experiment [13]: Cellular tumor antigen p53 (Homo sapiens) (UniProt P04637)
Kind of experiment: LTEA_HepaRG_TP53: Life Technologies and Expression Analysis (LTEA) Assay for Tumor Protein P53 (TP53) using HepaRG (AID 2283537). As to conditions: mRNA level, 48 h; actives raise or lower the signal. An outline of the steps: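 Read-out is TP53 transcript level by microfluidic qRT-PCR, normalised to three housekeeping genes and fitted bidirectionally against DMSO. Human HepaRG cells received compounds for 48 h, highest concentration 100 uM.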

Read-out in experiment [14]: UDP glucuronosyltransferase (UGT1A1), UGT1A1 (gene 54658)
Description: LTEA_HepaRG_UGT1A1: Life Technologies and Expression Analysis (LTEA) Assay for UDP glucuronosyltransferase (UGT1A1) using HepaRG (AID 2283538). As to conditions: mRNA level, 48 h; actives raise or lower the signal. An outline of the steps: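 HepaRG, 48 h chemical exposure (top 100 uM, half-log 8-pt, 0.5% DMSO vehicle), duplicate wells; qRT-PCR (TaqMan, Fluidigm array) for UGT1A1 mRNA, housekeeping-normalized; bidirectional curve fit vs DMSO baseline.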

Read-out in experiment [15]: UDP glucuronosyltransferase (UGT1A6), UGT1A6 (gene 54578)
Kind of experiment: LTEA_HepaRG_UGT1A6: Life Technologies and Expression Analysis (LTEA) Assay for UDP glucuronosyltransferase (UGT1A6) using HepaRG (AID 2283539). As to conditions: mRNA level, 48 h; actives raise or lower the signal. An outline of the steps:
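Measures mRNA change in HepaRG hepatic cells exposed 48 h to chemicals (eight-point, maximum 100 uM, 0.5% DMSO vehicle) in serum-free induction medium. Expression normalized to endogenous controls; DMSO served as negative control and baseline.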

Read-out in experiment [16]: X-box binding protein 1 (XBP1), XBP1 (gene 7494)
Description: LTEA_HepaRG_XBP1: Life Technologies and Expression Analysis (LTEA) Assay for X-box binding protein 1 (XBP1) using HepaRG (AID 2283540). The conditions noted are these: mRNA level, 48 h; actives raise or lower the signal. An outline of the steps: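 Eight concentrations (half-log, highest 100 uM, 0.5% DMSO) tested in duplicate on HepaRG cells over 48 h in serum-free induction medium; qRT-PCR of XBP1 normalised to ACTB, GAPDH, POLR2A.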

A short description of experiment [17]: LTEA_HepaRG_LDH_cytotoxicity: Cytotoxicity Assessment in the Life Technologies and Expression Analysis (LTEA) Assay (AID 2283563; active means hit-call score of the fitted dose curve at least 0.9, where 1 is the maximum). An outline of the steps: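 Spent-medium LDH after 48 h chemical exposure of HepaRG cells in serum-free induction medium; eight concentrations, half-log dilutions from 100 uM, duplicate wells, fitted upward relative to 0.5% DMSO.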

Read-out in experiment [18]: Pyruvate Dehydrogenase Kinase 4 (PDK4), PDK4 (gene 5166)
Kind of experiment: LTEA_HepaRG_PDK4: Life Technologies and Expression Analysis (LTEA) Assay for Pyruvate Dehydrogenase Kinase 4 (PDK4) using HepaRG (AID 2283525). As to conditions: mRNA level, 48 h; actives raise or lower the signal. An outline of the steps: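 Readout is qRT-PCR of PDK4 transcript, normalized to three housekeeping genes, with bidirectional fitting against 0.5% DMSO vehicle. Differentiated HepaRG cells were treated 48 h in serum-free induction medium, duplicate wells, eight-point half-log series topping at 100 uM.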

Experiment [19] is described as follows: ATG_XTT_Cytotoxicity: Cytotoxicity Assessment in the Attagene TRANS-FACTORIAL HepG2 Assay (AID 2283584; active means hit-call score of the fitted dose curve at least 0.9, where 1 is the maximum). An outline of the steps: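 24 h chemical exposure of reporter-transfected HepG2; XTT signal loss vs DMSO indicates cytotoxicity.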

Cellular tumor antigen p53 (Homo sapiens), sequence (P04637 whole entry, looked up): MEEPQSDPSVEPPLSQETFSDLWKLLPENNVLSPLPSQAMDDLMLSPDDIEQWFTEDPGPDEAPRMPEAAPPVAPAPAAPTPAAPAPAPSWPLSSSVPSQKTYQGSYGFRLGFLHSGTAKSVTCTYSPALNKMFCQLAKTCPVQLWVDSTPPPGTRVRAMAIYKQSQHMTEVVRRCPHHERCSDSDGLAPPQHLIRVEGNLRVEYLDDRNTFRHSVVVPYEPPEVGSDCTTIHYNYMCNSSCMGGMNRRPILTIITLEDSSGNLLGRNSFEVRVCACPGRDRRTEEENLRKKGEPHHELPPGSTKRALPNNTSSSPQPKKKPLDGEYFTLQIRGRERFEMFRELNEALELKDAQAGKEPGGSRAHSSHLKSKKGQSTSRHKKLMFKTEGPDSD
Nuclear factor erythroid 2-related factor 2 (Homo sapiens), sequence (Q16236 whole entry, looked up): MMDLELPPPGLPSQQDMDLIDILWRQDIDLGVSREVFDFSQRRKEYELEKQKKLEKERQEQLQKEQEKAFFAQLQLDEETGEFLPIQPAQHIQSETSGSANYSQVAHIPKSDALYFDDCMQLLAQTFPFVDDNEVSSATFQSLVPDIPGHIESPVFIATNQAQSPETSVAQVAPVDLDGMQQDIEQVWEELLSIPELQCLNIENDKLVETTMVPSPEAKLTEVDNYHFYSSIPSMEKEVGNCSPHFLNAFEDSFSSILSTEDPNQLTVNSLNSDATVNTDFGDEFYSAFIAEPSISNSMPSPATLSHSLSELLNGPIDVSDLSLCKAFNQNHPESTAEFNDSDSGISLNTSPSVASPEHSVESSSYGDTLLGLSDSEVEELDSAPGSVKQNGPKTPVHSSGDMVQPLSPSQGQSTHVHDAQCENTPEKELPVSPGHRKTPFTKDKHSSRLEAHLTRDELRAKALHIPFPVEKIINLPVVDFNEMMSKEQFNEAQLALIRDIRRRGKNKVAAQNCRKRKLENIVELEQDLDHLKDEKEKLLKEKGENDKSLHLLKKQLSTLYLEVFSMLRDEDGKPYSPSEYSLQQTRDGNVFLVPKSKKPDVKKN
Signal transducer and activator of transcription 3 (Homo sapiens), sequence (P40763 whole entry, looked up): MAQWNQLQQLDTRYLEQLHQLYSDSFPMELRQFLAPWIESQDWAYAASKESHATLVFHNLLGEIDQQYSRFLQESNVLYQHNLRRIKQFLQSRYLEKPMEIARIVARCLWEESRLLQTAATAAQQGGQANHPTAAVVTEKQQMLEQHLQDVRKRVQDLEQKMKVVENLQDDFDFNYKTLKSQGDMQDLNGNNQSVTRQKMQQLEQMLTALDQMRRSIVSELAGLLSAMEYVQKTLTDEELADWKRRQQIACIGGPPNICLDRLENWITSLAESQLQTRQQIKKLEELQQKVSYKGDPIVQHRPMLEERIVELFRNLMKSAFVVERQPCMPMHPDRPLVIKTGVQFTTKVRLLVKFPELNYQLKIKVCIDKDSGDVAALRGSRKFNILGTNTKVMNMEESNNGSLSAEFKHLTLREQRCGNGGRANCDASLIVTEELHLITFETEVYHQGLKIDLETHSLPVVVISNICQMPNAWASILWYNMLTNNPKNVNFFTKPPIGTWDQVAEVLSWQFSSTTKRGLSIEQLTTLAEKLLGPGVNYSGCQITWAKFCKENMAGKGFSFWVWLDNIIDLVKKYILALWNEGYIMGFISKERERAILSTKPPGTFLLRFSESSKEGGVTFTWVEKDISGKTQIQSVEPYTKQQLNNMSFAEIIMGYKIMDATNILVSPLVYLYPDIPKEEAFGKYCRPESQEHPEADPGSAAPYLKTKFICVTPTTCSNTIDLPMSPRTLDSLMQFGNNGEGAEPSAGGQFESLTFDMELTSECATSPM

For orientation: AC50 means the midpoint of the concentration-response curve, whichever way the signal moves. In the case of `Nc1ccc(Nc2ccccc2)cc1`, the result in [1], in [2], in [3], in experiment [4], in experiment [5] and in [6] was inactive. The outcome was “inactive” in experiment [8]; “inactive” in [9]; “inactive” in experiment [10]; “inactive” in the experiment with TIMP1, TIMP1 (gene 7076); “inactive” in experiment [11]; “inactive” in experiment [12]. Moreover, the molecule was called inactive in experiment [13], in experiment [15], in experiment [16] and in experiment [17]. The AC50 was 35.4 µM (active) in [7] and 50 µM (active) in [14].

As for `CCOCCO`, the outcome in experiment [1], in experiment [2], in [18], in [4], in experiment [5] and in experiment [6] was inactive. Moreover, the outcome was “inactive” in [7]; “inactive” in experiment [8]; “inactive” in experiment [9]; “inactive” in [10]; “inactive” with TIMP1, TIMP1 (gene 7076); “inactive” in experiment [11]. Besides, the molecule was classed as inactive in [12], in experiment [13], in [14], in experiment [15], in experiment [17] and in experiment [19].

Turning to `CNCc1ccc(NC(=O)c2c[nH]c3c2C(=O)CCC3)cc1`, the result in [1], in experiment [2], in [18], in experiment [4], in [5] and in experiment [6] was inactive. The outcome was “inactive” in experiment [7]; “inactive” in experiment [8]; “inactive” in experiment [9]; “inactive” in [10]; “inactive” with TIMP1, TIMP1 (gene 7076); “inactive” in experiment [11]. Moreover, the molecule was called inactive in experiment [12], in experiment [13], in [14], in [15] and in experiment [17].

In the case of `CC(O)CN(CCN(CC(C)O)CC(C)O)CC(C)O` (stereo unspecified), the molecule was classed as inactive in experiment [1], in experiment [2], in [18], in [5], in experiment [6] and in experiment [7]. Besides, the outcome in [8] was “inactive”; in experiment [9], “inactive”; in experiment [10] it was “inactive”; with TIMP1, TIMP1 (gene 7076), “inactive”; in experiment [11], “inactive”; in experiment [12] it was “inactive”. In addition, the result in experiment [13], in [14], in [15], in experiment [17] and in experiment [19] was inactive. Moreover, the AC50 in experiment [4] is 12.6 µM (active).

These data come from PubChem BioAssay (EPA / NIEHS).
